# Test results: PubChem BioAssay AID720517 (National Center for Advancing Translational Sciences (NCATS), 2013)
# Records with an inconclusive call do not appear. A number with no mark means an inactive call. The call rests on the fitted dose curve; in most records, active means well fitted activation curve with a large enough effect; inconclusive means small, poorly fitted or top-dose-only effect; inactive means flat fitted curve, though single readings scatter.
# Experiment: qHTS for Inhibitors of Cell Surface uPA Generation: FP59 Counterscreen for Cherry-picked Compounds; further: 0% is about no effect
# Conditions: FP59 anthrax toxin cytotoxicity counterscreen, cells; series mostly up to 115 µM; activity (protection from FP59): at the top concentration
row,SMILES,activity (protection from FP59)
1,CC1(C)C([N+](=O)[O-])C(c2ccc(F)cc2)NC(c2ccc(F)cc2)C1[N+](=O)[O-] (stereo not given),2.83%
2,CCn1c(SC(C)C(=O)NC2CCCC2)nc2cc(S(N)(=O)=O)ccc21 (stereo not given),-1.27%
3,CC(/C=C1\SC(=S)N(CCCC(=O)Nc2ccc(C(=O)O)cc2)C1=O)=C\c1ccccc1,-0.862%
4,O=C(O)COc1ccccc1/C=N/NC(=O)CNC(=O)c1ccco1,-1.05%
5,Cc1ccc(C(CC(=O)N2CCCC2)c2ccccc2)c(O)c1 (stereo not given),-0.648%
6,CCOCc1nnc(NC(=O)C2CCN(C(=O)C3CC(=O)N(c4ccc(C)cc4)C3)CC2)s1 (stereo not given),-1.45%
7,Cc1ccccc1S(=O)Cc1ccc(C(=O)N2CCN(C(=O)c3ccco3)CC2)o1 (stereo not given),-1.44%
8,Brc1ccsc1/C=N/Nc1ccccc1,0.415%
9,NC(=O)c1cc2ccncc2c2ccccc12,0.728%
10,COc1ccccc1CN1CC(C(=O)NCc2cccc(C)n2)CCC1=O (stereo not given),-0.85%
11,CC[C@]1(C(=O)OC)[C@H]2C(=O)N(C)C(=O)[C@H]2[C@H]2CN(C)C(=NC3CCCCC3)N21,0.0361%
12,COc1ccc(S(=O)(=O)c2c(O)c3ccc(C(=O)Nc4ccccc4)cc3[nH]c2=O)cc1,-1.37%
13,O=C(COC(=O)c1cccc([N+](=O)[O-])c1)NNC(=O)c1cccs1,-1.51%
14,Cc1cc(N)n(Cc2ccc(Cl)cc2)n1,-1.26%
15,COc1ccc(-c2sc3ccccc3c2C#CCO)cc1,2.09%
16,N#C/C(N=Nc1ccccc1O)=N\Nc1ccccc1O,11.3%
17,CNC(=O)[C@@H]1CCC(=O)N1,-1.3%
18,CCn1nc(C)c(CNC(=O)C2CCC(=O)N(CCc3ccc(OC)cc3)C2)c1C (stereo not given),-1.23%
19,CCS(=O)c1scc(-c2ccc(Cl)cc2)c1C#N (stereo not given),-1.16%
20,O=c1ccc(S(=O)(=O)N2CCCC2)c[nH]1,-1.23%

row,SMILES,activity (protection from FP59)
1,O=C(CCS(=O)(=O)c1ccc2c(c1)NC(=O)CS2)NCCc1ccc(Cl)cc1,0.0567%
2,O=S(=O)(NCC(c1cccnc1)N1CCOCC1)c1ccccc1 (stereo not given),-1.32%
3,COc1ccc(C2=C/C(=C\c3ccccc3OC(C)=O)C(=O)O2)cc1,3.33%
4,Cc1ccc(S(=O)(=O)Nc2nc(C)cc(N/N=C/c3ccc(O)cc3)n2)cc1,0.72%
5,CC1CCCN(C(=O)c2ccc(-c3ccccc3Cl)o2)C1 (stereo not given),-1.48%
6,N#CCC(=O)N/N=C/c1ccc(OCC(=O)Nc2ccc(F)cc2)cc1,0.0987%
7,O=C1[C@H]2[C@@H](c3ccc(F)cc3)N3C(=O)N(c4cccc(Br)c4)C(=O)[C@@]3(Cc3ccc(Cl)cc3)[C@H]2C(=O)N1C1CCCCC1,-0.57%
8,O=[N+]([O-])c1cccc2c(N3CCOCC3)ccnc12,-0.897%
9,O=C(NCc1ccco1)/C(=C\c1cccs1)NC(=O)c1ccccc1,-1.31%
10,COc1cc(C(=O)Nc2nnc(C)s2)cc(OC)c1OC,-1.5%
11,CCC1(CC)NC(=O)N(CC(=O)OCC(=O)c2cc(C)c(C)cc2C)C1=O,-1.2%
12,CCCC1=NN(C(=O)Cc2ccc(OC)cc2)C(O)(C(F)(F)F)C1 (stereo not given),-1.35%
13,CN1CC[C@]23c4ccccc4N[C@H]1[C@]21CCN(C)[C@H]3Nc2ccccc21,-1.45%
14,CCOC(=O)Oc1c(OC)cc(C(=O)O[C@@H]2C[C@@H]3CN4CCc5c([nH]c6cc(OC)ccc56)[C@H]4C[C@@H]3[C@H](C(=O)OC)[C@H]2OC)cc1OC,2.97%
15,C/C(=N\NC(=O)c1cccc([N+](=O)[O-])c1)c1cccnc1,-1.46%
16,CCc1ccc(S(=O)(=O)NCCc2cn3cccc(C)c3n2)s1,-1.48%
17,CCOC(=O)c1c(C)oc2ccc(OC(=O)COc3c(F)c(F)c(F)c(F)c3F)cc12,-1.32%
18,CC1CC(C)(C)Nc2ccc(N=O)cc21 (stereo not given),-1.58%
19,CN(CC(=O)N(C)CC(=O)Nc1c(Cl)cccc1Cl)Cc1ccccc1F,-1.27%
20,Cc1cnc(CNC(=O)CC2C(=O)NCCN2Cc2ccccc2C(F)(F)F)cn1 (stereo not given),-1.1%
